# Assay outcomes: PubChem BioAssay, National Center for Advancing Translational Sciences (NCATS)
# Sampled rows, rich in hits. Any-hit rate of the full collection: about 2.5%.
# Pol kappa inh-1: qHTS for Inhibitors of Polymerase Kappa | DNA polymerase kappa (Homo sapiens), Q9UBT6 | purified Pol kappa, fluorescent DNA synthesis assay, 10 min | Potency, µM (titrated, usually from 107 µM), for inactives: top-dose activity, negative = inhibition, usual class: inhibitors | actives 0.53% (n = 400,000) | AID 588579, 2011; further: on the % scale 0 is the no-effect control and ±100 the full control effect
# Target sequence (Q9UBT6 whole entry, looked up): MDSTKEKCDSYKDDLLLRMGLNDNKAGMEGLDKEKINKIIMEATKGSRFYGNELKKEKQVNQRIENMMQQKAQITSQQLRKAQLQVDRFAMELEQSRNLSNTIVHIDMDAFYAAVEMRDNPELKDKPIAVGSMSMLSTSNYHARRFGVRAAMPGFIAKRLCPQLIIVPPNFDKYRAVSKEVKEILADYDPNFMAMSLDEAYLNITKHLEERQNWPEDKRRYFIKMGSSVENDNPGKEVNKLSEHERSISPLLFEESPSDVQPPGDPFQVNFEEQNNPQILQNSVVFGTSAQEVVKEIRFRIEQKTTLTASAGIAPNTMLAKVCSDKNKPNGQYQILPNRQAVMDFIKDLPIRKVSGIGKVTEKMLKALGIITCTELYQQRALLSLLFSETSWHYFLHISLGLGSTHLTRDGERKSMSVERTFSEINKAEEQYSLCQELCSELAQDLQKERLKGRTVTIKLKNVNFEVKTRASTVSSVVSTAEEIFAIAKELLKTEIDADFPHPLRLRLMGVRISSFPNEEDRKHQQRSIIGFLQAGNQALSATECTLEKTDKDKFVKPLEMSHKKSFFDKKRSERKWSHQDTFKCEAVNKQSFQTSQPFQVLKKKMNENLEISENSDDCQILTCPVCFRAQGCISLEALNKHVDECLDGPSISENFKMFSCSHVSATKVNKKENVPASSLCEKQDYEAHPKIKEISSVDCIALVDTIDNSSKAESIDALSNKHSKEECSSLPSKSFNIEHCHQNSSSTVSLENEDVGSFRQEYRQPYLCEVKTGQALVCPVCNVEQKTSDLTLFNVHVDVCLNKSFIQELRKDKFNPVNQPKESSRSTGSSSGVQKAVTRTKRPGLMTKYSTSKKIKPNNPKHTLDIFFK
#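 Activity was followed as the change in fluorescence between reads at 0 and 10 min after starting the reaction with 50 nM substrate. Beforehand, 10 nM polymerase had been preincubated with compound for 15 min at room temperature.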
# POLB inh: qHTS Assay for Inhibitors of DNA Polymerase Beta | P06746 | Pol beta primer extension/strand displacement, fluorescence kinetic | Potency, µM (titrated, usually from 114 µM), without a hit: at the highest dose activity change, negative = inhibition, hits mostly inhibitors | actives 1.3% (n = 340,000); further: on the % scale 0 is the no-effect control and ±100 the full control effect
#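 Values derive from four-parameter Hill fits of normalized kinetic data: reads at 0 and 10 min following addition of 50 nM substrate to 10 nM Pol beta preincubated 15 min with compound.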
# APEX1 inh: qHTS Assay for Inhibitors of the Human Apurinic/apyrimidinic Endonuclease 1 (APE1); DNA repair nuclease/redox regulator APEX1 (Homo sapiens), P27695; recombinant APE1, TAMRA/BHQ-2 abasic DNA cleavage fluorescence; Potency, µM (doses to about 65.8 µM), for the others: at the highest dose activity change, negative = inhibition, usual class: inhibitors; actives 0.35% (n = 350,000); AID 2517, 2012;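 further: plate controls were vehicle for no effect and reference inhibitor for full effect; nearly all actives have a fitted effect of over 55% in size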
#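 Quantitative HTS: incision of a TAMRA/BHQ-2 double-stranded substrate bearing a tetrahydrofuran abasic site by 0.75 nM APE1 raises fluorescence. Substrate 50 nM final, added after 15 min compound preincubation at room temperature; progress as third-minus-first kinetic read difference.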
# POLI inh: qHTS for Inhibitors of Polymerase Iota; Pol iota fluorescent replication assay, 10 min; Potency, µM (highest dose often 115 µM), inactives show at the top dose activity, negative = inhibition, hits mostly inhibitors; actives 1% (n = 390,000)
#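 Fluorescent replication assay read twice, at 0 min and 10 min after adding 50 nM (final) substrate. Enzyme (10 nM) and compounds were first incubated 15 min at room temperature; enzyme-free buffer wells were negative controls.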
# Pol eta inh-1: qHTS for Inhibitors of Polymerase Eta; DNA polymerase eta (Homo sapiens), Q9Y253; recombinant Pol eta, fluorescent DNA replication assay; Potency, µM (highest dose often 114 µM), for the others: at the highest dose activity change, negative = inhibition, actives largely listed as inhibitors; actives 1.2% (n = 390,000); AID 588591, 2011; further: on the % scale 0 is the no-effect control and ±100 the full control effect
#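 Pol eta at 10 nM preincubated with compounds 15 min at room temperature; reaction started with fluorescent substrate (50 nM final) and read kinetically at 0 and 10 min.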
# L3MBTL1 block: qHTS Assay for the Inhibitors of L3MBTL1; AID 485360, 2010; Lethal(3)malignant brain tumor-like protein 1 (Homo sapiens), Q9Y468; AlphaScreen L3MBTL1–H3K9me1 peptide binding; Potency, µM (series often up to 57.1 µM), for the others: at the top dose activity, negative = inhibition, actives largely listed as inhibitors; actives 0.66% (n = 230,000); further: on the % scale 0 is the no-effect control and ±100 the full control effect; nearly all actives have a fitted effect of over 60% in size
#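 AlphaScreen proximity signal between nickel-chelate acceptor and streptavidin donor beads (final 10 ug/mL) reports binding of 50 nM L3MBTL1 to 75 nM biotin-H3 K9me1 peptide; complex incubated with compounds 30 min at room temperature; cefsulodin titration as control.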
# Pol kappa inh-2: qHTS for Inhibitors of Polymerase Kappa: Confirmatory Assay for Cherry-picked Compounds | shares compounds with Pol eta inh-1 | purified Pol-kappa, fluorescent strand-displacement substrate | Potency, µM, usual class: inhibitors | actives 76% (n = 920) | AID 720501, 2013
# Pol eta inh-2: qHTS for Inhibitors of Polymerase Eta: Confirmatory Assay for Cherry-picked Compounds. Pol eta primer extension, TAMRA/BHQ fluorescence, 10 min. Potency, µM, most hits filed as inhibitors. actives 64% (n = 2,600). AID 720502, 2013. shares compounds with Pol eta inh-1
# An asterisk follows results filed as active; ? = inconclusive; / = no result given; [ ] = another dose, or the depositor's remark. The call rests on the fitted dose curve; in most records, active means well fitted curve in the direction sought with a large enough effect; inconclusive means small, poorly fitted or top-dose-only effect, or another doubt; inactive means no such curve, though single readings can be large; an effect the other way counts as inactive or inconclusive. Potency means the concentration at half of the fitted maximal effect.
SMILES,Pol kappa inh-1,POLB inh,APEX1 inh,POLI inh,Pol eta inh-1,L3MBTL1 block,Pol eta inh-2,others
O=C(O)CN1C(=O)/C(=C/c2ccc(-c3cccc(Cl)c3)o2)SC1=S,/,/,/,/,/,/,?,Pol kappa inh-2=34*
Cc1cc(C(=O)NCc2cc(C(=O)O)co2)co1,79µM*,-7%,-4%,?,20µM*,?,30*,Pol kappa inh-2=17*
COc1cc(-c2nnc(SCC(=O)NC3CCCC3)n2C)cc(OC)c1O,2%,37%,15%,22%,-5%,/,/,
O=C(CSc1nnc(Nc2ccccc2F)s1)NC(=O)CN1CCCC1=O,?,/,11µM*,?,22µM*,?,?,Pol kappa inh-2=67*
Cc1ccc([N+](=O)[O-])cc1S(=O)(=O)Nc1ccc(O)c(Sc2ncn[nH]2)c1,-29%,9%,10%,3%,3%,/,/,
COc1ccc2[nH]c(O)c(N=NC(=O)c3ccc(NS(=O)(=O)c4cccs4)cc3)c2c1,79µM*,/,-1%,40µM*,3.5µM*,-30%,38*,Pol kappa inh-2=17*
COC(=O)/C=C1\SC(=NC(=O)c2ccc(-c3ccccc3)cc2)NC1=O,-33%,/,-8%,?,50µM*,-26%,?,
O/N=C(/C[n+]1ccsc1)c1ccc(I)cc1,-2%,/,/,19%,/,/,/,
CCc1c(C)sc(NC(=O)CC#N)c1C#N,?,?,?,45µM*,22µM*,/,?,
CCCOc1ccc(Cc2nn3c(=O)/c(=C/c4ccco4)sc3nc2=O)cc1,8.9µM*,25µM*,?,6.3µM*,25µM*,?,?,
C=CC1=C(C(=O)O)N2C(=O)[C@@H](NC(=O)/C(=N\O)c3csc(N)n3)[C@H]2SC1 (stereo in doubt),?,/,?,?,?,/,?,
COc1ccc(C)cc1NC(=O)CSc1nnc(-c2ccco2)n1N,-28%,-2%,-3%,23%,13%,-2%,/,
COc1ccccc1NC(=S)NC(=O)/C=C/c1ccco1,?,45µM*,?,?,20µM*,-20%,?,
CC1=NOC(=O)/C1=C\c1ccc(-c2cccc(Cl)c2)o1,-12%,?,?,?,20µM*,-7%,?,
O=[N+]([O-])c1ccc(O)c(C=NNc2ccc(S(=O)(=O)O)cc2)c1,?,/,/,22µM*,6.3µM*,/,54*,Pol kappa inh-2=21*
Cc1ccccc1OCC(=O)N/N=C/c1sc(=O)n(Cc2cccc(C(=O)O)c2)c1Cl,-18%,?,-3%,?,?,-15%,?,
Cc1cc(C)cc(Nc2nc3c(S(=O)(=O)c4cccc(Cl)c4)nnn3c3ccsc23)c1,1%,1%,/,14%,-16%,/,/,
CN(C)c1ccc(NC(=O)CSCc2nc3c(nnn3Cc3ccc(F)cc3)c(=O)[nH]2)cc1,?,28µM*,?,28µM*,50µM*,-95%,?,
COc1cc(/C=C/C(=O)O)cc(S(=O)(=O)Nc2ccccc2C(=O)NCc2ccco2)c1OC,?,/,21%,?,22µM*,-9%,?,
Cc1cccc(Oc2ccccc2NS(=O)(=O)c2ccc(CCC(=O)O)cc2)c1,-44%,/,?,?,20µM*,?,85*,Pol kappa inh-2=19*
